Values joined by “and” are separate entries in the source; they are usually repeats but may differ in a detail not shown here. Equal values may be shown once. Results filed as inconclusive are left out. Active and inactive are the calls of the source. Unless noted, calls come from the whole dose curve; as a rule, active = well fitted curve in the direction sought with a large enough effect; inconclusive = small, poorly fitted or top-dose-only effect, or another doubt; inactive = no such curve, though single readings can be large; an effect the other way counts as inactive or inconclusive.
Tests used:
[1] = molecular target: Cytochrome P450 1A2 (Homo sapiens) (UniProt P05177); assay: p450-cyp1a2 (AID 410; calls by dose curve; note: potency is the fitted concentration of half-maximal effect;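 for activity change, negative = inhibition: -100% = full effect of reference inhibitor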); conditions: recombinant CYP1A2, luciferin-ME demethylation, luminescence; series mostly up to 57 µM
In short: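 Inhibition was calculated relative to 57 uM furafylline (full inhibition). The reaction used human CYP1A2 at 20nM with Luciferin-ME at its Km, 100uM, driven by an NADPH-regenerating system for 60 min at room temperature.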

[2] = NFAT Signaling Pathway (AID 444; active = well fitted curve in either direction with a large enough effect, not every such curve was filed as active;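 note: carbachol stimulus at about its EC50 of 1 µM final; % is set by controls: 0 for no effect and ±100 for the full control effect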); conditions: Jurkat NFAT-bla M1, carbachol, beta-lactamase ratio, 5 h; at 7.69 µM (top of the series) unless noted
In short: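 Jurkat cells carrying an NFAT-driven β-lactamase reporter and co-transfected muscarinic M1 receptor were treated with compound plus carbachol (1 uM final, an EC50 level) for 5 h at 37 °C. CCF4 loading followed for 1 h at RT; 460/530 nm ratio gave %activity.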

[3] = Stat Signaling Pathway (AID 446; active = well fitted curve in either direction with a large enough effect, not every such curve was filed as active;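 note: ME-180 cervical cancer cells given 40 pM IL-6 alongside compound; SIE-controlled beta-lactamase reporter measured as 460/530 nm FRET emission ratio; % is set by controls: 0 for no effect and ±100 for the full control effect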); conditions: ME-180 SIE beta-lactamase reporter, IL-6 stimulated, 5 h
In short: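 ME-180 cells carrying a SIE-driven beta-lactamase reporter are stimulated with 40 pM IL-6 for 5 h at 37C in the presence of compound. The 460/530 nm FRET substrate ratio is read after 2.5 h at RT. Data are normalised to 300 pM IL-6 and to 125 nM JAK inhibitor controls.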

[4] = molecular target: Mitogen-activated protein kinase 10 (Mus musculus) (UniProt Q61831); assay: JNK3 AlphaScreen Assay (AID 530; active = well fitted curve in either direction with a large enough effect, not every such curve was filed as active;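 note: kinase came from lysate of stimulated human HepG2 cells; signal reports phosphorylation of biotinylated GST-cJun 1-79 at Ser73 with 10 µM ATP; % is set by controls: 0 for no effect and ±100 for the full control effect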); conditions: JNK3 lysate, c-Jun phosphorylation; series mostly up to 57.1 µM
In short: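 JNK3 came from HepG2 lysates pre-activated with IL-1beta and TNF-alpha and phosphorylated biotinylated GST-cJun (1-79) at 10 uM ATP, pH 7.6, room temperature. Compounds were titrated. AlphaScreen signal used anti-phospho-cJun (Ser73) antibody.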

[5] = molecular target: 3',5'-cyclic-AMP phosphodiesterase 4B (Homo sapiens) (UniProt Q07343); assay: qHTS Assay for Inhibitors of PDE-IV (AID 607; active = well fitted activation curve with a large enough effect in the main read-out, with a control signal flat, not every such curve was filed as active; note: % of control where 0% means no effect); conditions: HEK293 ACTOne CNG channel cells, membrane potential fluorescence; series mostly up to 22.9 µM
In short: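 HEK293 ACTOne cells with CNG channel (1000/well), endogenous PDE4; membrane potential dye, compounds up to 22.9 uM final. Fluorescence Ex 535/Em 590; RO 20-1724 (100 uM final) as reference.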

[6] = qHTS Assay for Lipid Storage Modulators (AID 1519; calls by dose curve); conditions: Drosophila S3 cells, BODIPY lipid droplet/cell ratio, laser cytometry, cells loaded with oleic acid
In short: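 Cells seeded at 5,000 per well were treated with compounds over a concentration series and loaded with oleic acid (400 uM, as added). Lipid droplet fluorescence (488 nm excitation, 500-530 nm channel) was read by laser-scanning cytometry and normalized to 20 uM Triacsin C.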

[7] = molecular target: ATP-dependent 6-phosphofructokinase (Trypanosoma brucei brucei) (UniProt O15648); assay: qHTS Assay to Find Inhibitors of T. brucei phosphofructokinase: hit validation (AID 492961);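 note: luminescence reports ADP formed as PFK phosphorylates fructose-6-phosphate with ATP; % is set by controls: 0 for no effect and ±100 for the full control effect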; conditions: T. brucei PFK, ADP-Glo luminescence; series mostly up to 24.3 µM
In short: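 Percent activity derived from corrected luminescence, normalized between 0x and 1x enzyme controls, then fitted to concentration-response curves. Conditions: 1.25 nM PFK, 0.1 mM ATP, 0.5 mM F6P, 45 min RT.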

[8] = molecular target: Ubiquitin carboxyl-terminal hydrolase 1 (Homo sapiens) (UniProt O94782); assay: Inhibitors of USP1/UAF1: Pilot qHTS (AID 504865); conditions: purified USP1/UAF1, Ub-rhodamine cleavage fluorescence; series mostly up to 54.9 µM;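 note: rhodamine fluorescence freed from ubiquitin-rhodamine substrate followed over time; top concentration of the series differs between compounds; % is set by controls: 0 for no effect and ±100 for the full control effect; nearly all actives have a fitted effect of over 35% in size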
In short: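 USP1/UAF1 complex (1nM) preincubated with compound 15 min at room temperature, then Ub-Rho substrate (150nM final) added. Fluorescence read kinetically at 480/540 nm, 6 reads every 60 seconds. Buffer: 50mM HEPES pH 7.8, 0.5mM EDTA, 0.1 mg/ml BSA, 1mM TCEP, 0.01% Tween-20.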

[9] = molecular target: Luciferin 4-monooxygenase (Photinus pyralis) (UniProt P08659); assay: Biochemical firefly luciferase enzyme assay for NPC (AID 624030);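 note: purified P. pyralis luciferase at 10 nM with luciferin and ATP substrate; 0% = DMSO and -100% = full luciferase inhibition by PTC124 control; nearly all actives have a fitted effect of over 70% in size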; conditions: purified P. pyralis luciferase, luminescence, 5 min; series mostly up to 58.6 µM
In short: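 Counter-screen for direct inhibition of the luciferase enzyme by approved-drug library compounds, run at 10 nM enzyme in 50 mM Tris acetate (final). Luminescence was read within 5 min of enzyme-buffer addition and normalized to PTC124 versus DMSO (0%).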

[10] = qHTS profiling for inhibitors of Plasmodium falciparum proliferation (AID 504749);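 note: 0% = DMSO vehicle and full inhibition = artemisinin control; nearly all actives have a fitted effect of over 60% in size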; conditions: P. falciparum in erythrocytes, SYBR Green DNA, 72 h, at 28.7 µM (top of the series)
In short: (§1)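 P. falciparum-infected erythrocytes (0.3% parasitemia, 2.5% hematocrit final) were exposed to compounds for 72 h at 37 C in 5% CO2, then lysed with SYBR Green buffer overnight at room temperature; parasite DNA fluorescence was normalized to artemisinin and DMSO controls.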

CP238 = assay: as above; conditions: P. falciparum in erythrocytes, SYBR Green DNA, 72 h; series mostly up to 12.8 µM
In short: as §1

CP262 = assay: as above; conditions: P. falciparum in erythrocytes, SYBR Green DNA, 72 h; series mostly up to 12.8 µM
In short: as §1

CP325 = assay: as above; conditions: P. falciparum in erythrocytes, SYBR Green DNA, 72 h; series mostly up to 12.8 µM
In short: as §1

ECU = assay: as above; conditions: P. falciparum in erythrocytes, SYBR Green DNA, 72 h; series mostly up to 12.8 µM
In short: as §1

FAB9 = assay: as above; conditions: P. falciparum in erythrocytes, SYBR Green DNA, 72 h; series mostly up to 12.8 µM
In short: as §1

HB3 = assay: as above; conditions: P. falciparum in erythrocytes, SYBR Green DNA, 72 h; series mostly up to 12.8 µM
In short: as §1

JCK = assay: as above; conditions: P. falciparum in erythrocytes, SYBR Green DNA, 72 h; series mostly up to 12.8 µM
In short: as §1

[11] = AP1 Signaling Pathway (AID 357; active = well fitted curve in either direction with a large enough effect, not every such curve was filed as active; note: % is set by controls: 0 for no effect and ±100 for the full control effect); conditions: ME-180 AP-1-bla reporter, EGF-induced, beta-lactamase ratio, 5 h; at 7.69 µM (top of the series) unless noted
In short: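 ME-180 cells with beta-lactamase reporter under AP-1 response element, stimulated with EC50 EGF; compounds tested in titration series, 5 h at 37 °C. CCF4 substrate added 2.5 h at room temperature; 460/530 nm emission ratio gave %activity and AC50.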

[12] = molecular target: Glucocorticoid receptor (Homo sapiens) (UniProt P04150); assay: GR-GFP Redistribution (AID 450;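 active = compounds whose dose series gives a full or clear partial fitted curve of increased nuclear translocation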; note: potency is the fitted concentration of half-maximal effect); conditions: U2OS GR-GFP nuclear translocation, laser cytometry, 2 h
[13] = molecular target: Glucocorticoid receptor (Homo sapiens) (UniProt P04150); assay: GR-EFC Redistribution (AID 451; calls by dose curve; note: potency is the fitted concentration of half-maximal effect); conditions: CHO-K1 GR-EFC translocation, beta-gal luminescence, 2 h
In short: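 CHO-K1 cells stably expressing nuclear-localized β-gal enzyme acceptor and GR fused C-terminally to the enzyme donor fragment; ligand-driven nuclear translocation restores β-gal by complementation. Compounds titrated up to 46 uM final, 2 h at 37 °C; luminescence read.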

[14] = measured here: cell count channel max response
[15] = measured here: lipid channel max response
[16] = at 7.69 µM (top of the series) unless noted

Chain of Ubiquitin carboxyl-terminal hydrolase 1 (Homo sapiens) (O94782 whole entry, looked up): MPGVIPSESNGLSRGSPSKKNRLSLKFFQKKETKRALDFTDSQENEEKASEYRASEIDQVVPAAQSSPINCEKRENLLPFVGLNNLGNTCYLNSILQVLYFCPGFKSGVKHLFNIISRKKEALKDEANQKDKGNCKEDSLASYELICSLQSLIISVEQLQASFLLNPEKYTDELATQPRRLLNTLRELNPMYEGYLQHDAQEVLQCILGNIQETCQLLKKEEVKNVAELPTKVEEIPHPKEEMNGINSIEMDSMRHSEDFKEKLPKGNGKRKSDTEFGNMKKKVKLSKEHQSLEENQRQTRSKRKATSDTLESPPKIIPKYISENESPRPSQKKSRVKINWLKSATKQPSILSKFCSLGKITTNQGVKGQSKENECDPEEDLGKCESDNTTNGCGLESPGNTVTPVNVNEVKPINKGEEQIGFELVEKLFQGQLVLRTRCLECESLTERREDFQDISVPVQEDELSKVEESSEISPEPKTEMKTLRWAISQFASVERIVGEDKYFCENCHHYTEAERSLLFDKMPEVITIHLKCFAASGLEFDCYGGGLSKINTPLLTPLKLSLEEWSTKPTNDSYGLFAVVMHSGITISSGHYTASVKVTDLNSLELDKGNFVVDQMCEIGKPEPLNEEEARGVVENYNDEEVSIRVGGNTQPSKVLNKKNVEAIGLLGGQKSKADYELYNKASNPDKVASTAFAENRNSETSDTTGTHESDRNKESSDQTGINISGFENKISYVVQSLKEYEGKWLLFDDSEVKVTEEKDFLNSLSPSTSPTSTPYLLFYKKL
Chain of 3',5'-cyclic-AMP phosphodiesterase 4B (Homo sapiens) (Q07343 whole entry, looked up): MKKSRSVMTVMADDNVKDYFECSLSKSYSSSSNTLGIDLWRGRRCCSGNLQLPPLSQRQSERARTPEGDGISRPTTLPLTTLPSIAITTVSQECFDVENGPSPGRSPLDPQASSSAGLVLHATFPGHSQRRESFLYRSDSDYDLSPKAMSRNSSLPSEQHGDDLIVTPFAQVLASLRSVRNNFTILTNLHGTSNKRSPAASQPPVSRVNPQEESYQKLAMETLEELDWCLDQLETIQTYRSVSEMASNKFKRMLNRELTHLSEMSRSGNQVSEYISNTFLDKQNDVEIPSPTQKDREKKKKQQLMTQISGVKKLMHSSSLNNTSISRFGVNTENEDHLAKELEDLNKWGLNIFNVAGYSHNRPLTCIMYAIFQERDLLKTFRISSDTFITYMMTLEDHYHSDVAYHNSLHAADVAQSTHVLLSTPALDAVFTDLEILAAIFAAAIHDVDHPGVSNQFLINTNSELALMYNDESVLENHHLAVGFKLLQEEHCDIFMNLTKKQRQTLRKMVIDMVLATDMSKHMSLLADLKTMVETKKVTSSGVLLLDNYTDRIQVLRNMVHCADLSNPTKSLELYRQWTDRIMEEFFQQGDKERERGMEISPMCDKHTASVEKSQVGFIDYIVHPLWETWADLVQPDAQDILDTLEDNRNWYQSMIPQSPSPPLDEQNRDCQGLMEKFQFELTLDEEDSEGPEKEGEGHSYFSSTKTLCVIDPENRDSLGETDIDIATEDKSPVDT
Chain of Glucocorticoid receptor (Homo sapiens) (P04150 whole entry, looked up, the tested form may be a part): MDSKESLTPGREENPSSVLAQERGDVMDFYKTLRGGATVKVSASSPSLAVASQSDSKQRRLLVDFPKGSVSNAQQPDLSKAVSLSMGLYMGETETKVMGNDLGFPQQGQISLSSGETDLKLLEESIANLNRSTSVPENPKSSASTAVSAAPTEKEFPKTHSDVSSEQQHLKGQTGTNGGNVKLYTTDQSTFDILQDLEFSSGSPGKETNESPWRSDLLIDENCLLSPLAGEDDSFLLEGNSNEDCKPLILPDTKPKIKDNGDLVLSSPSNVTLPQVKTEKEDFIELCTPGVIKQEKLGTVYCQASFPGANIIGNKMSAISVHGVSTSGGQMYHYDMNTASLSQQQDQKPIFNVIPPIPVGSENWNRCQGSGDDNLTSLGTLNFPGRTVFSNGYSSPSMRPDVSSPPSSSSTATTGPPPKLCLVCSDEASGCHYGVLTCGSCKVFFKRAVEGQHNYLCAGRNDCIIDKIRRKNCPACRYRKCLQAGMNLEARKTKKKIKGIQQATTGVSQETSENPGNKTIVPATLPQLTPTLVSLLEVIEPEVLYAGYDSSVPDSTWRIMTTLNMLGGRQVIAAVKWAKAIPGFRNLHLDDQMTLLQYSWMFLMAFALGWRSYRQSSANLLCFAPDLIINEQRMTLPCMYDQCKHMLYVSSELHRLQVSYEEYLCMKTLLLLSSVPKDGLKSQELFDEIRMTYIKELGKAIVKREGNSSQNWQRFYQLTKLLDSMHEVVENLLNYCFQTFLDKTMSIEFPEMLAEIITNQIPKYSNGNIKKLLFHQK
Chain of Cytochrome P450 1A2 (Homo sapiens) (P05177 whole entry, looked up): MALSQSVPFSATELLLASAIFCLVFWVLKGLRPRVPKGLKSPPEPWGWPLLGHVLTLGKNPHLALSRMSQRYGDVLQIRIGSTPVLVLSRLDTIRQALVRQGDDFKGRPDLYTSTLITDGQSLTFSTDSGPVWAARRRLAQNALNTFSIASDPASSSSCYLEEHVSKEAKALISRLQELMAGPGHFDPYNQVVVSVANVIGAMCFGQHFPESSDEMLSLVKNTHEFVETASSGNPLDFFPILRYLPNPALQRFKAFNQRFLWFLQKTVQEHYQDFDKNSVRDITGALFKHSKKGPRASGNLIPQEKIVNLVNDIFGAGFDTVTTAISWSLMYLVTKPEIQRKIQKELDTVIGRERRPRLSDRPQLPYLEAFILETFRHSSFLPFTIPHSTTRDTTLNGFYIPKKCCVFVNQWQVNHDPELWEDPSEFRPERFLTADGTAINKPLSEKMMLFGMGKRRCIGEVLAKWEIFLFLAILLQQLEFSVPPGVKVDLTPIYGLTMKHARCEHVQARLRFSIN
Chain of ATP-dependent 6-phosphofructokinase (Trypanosoma brucei brucei) (O15648 whole entry, looked up): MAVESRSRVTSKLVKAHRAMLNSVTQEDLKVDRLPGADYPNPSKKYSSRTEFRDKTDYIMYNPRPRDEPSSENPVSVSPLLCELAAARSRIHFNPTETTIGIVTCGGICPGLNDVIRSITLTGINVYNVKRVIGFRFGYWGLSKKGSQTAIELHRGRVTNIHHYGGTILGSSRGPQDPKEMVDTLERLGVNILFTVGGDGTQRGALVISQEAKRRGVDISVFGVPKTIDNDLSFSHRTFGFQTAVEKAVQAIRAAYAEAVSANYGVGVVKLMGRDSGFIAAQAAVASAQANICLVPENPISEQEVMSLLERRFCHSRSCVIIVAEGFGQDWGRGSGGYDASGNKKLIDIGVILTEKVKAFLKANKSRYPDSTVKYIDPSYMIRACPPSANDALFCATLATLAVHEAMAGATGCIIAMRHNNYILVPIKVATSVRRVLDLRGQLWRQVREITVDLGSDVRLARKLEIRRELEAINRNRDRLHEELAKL
Chain of Luciferin 4-monooxygenase (Photinus pyralis) (P08659 whole entry, looked up): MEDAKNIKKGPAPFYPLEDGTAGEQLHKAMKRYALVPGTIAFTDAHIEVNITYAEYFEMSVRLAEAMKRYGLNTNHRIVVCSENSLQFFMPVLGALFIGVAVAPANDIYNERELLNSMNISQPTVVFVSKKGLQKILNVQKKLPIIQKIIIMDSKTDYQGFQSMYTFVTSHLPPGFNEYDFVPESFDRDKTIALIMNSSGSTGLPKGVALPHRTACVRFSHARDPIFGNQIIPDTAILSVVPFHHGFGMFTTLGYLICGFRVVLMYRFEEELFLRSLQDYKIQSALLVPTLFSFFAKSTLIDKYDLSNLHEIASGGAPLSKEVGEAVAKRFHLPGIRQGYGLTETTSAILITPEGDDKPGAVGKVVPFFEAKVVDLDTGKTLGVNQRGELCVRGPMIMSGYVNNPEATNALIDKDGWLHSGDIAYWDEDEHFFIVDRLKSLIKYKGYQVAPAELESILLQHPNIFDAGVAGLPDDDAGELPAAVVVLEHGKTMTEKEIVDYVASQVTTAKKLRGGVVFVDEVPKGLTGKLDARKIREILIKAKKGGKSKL

CC[C@H](NC(C)C)[C@H](O)c1ccc(O)c(O)c1
-4.02%: max response [6, 14]
active: Potency [1] 15.8 µM and 12.6 µM
inactive: activity change, negative = inhibition [2] -6.46% [at 17.2 µM] | activity, negative = inhibition ([3]; at 17.2 µM (top of the series)) 3.17% | activity, negative = inhibition ([3]; at 38 µM (top of the series)) -26.1% | Potency [4] | Potency [5] | activity change, negative = inhibition ([6]; at 25.7 µM (top of the series)) -0.896% | outcome [7] | Potency [8] | outcome [9] | activity, negative = inhibition ([10]; parasite line A) 4.3% | activity, negative = inhibition ([10]; parasite line B) -2.19% | Potency (CP238) | Potency (CP262) | Potency (CP325) | Potency (ECU) | Potency (FAB9) | Potency (HB3) | Potency (JCK)
-11.2%: max response [6, 15]

CC(=O)Oc1c(C)c(C)c2c(c1C)CCC(C)(CCCC(C)CCCC(C)CCCC(C)C)O2 (stereo not given)
12.6% and -6.49%: max response [6, 15]
1.52% and -6.76%: max response [6, 14]
inactive: activity change, negative = inhibition ([6]; at 57.5 µM (top of the series)) 7.46% and -0.674% | Potency [8]

CNc1nc(-c2ccccc2C(F)(F)F)nc2ccccc12
inactive: activity change, negative = inhibition [11] -1.48% | activity change, negative = inhibition [2] 5.59% | activity, negative = inhibition [3, 16] 3.95% | Potency [12] > 46 µM | Potency [13] > 46 µM | Potency [4] | Potency [5] | activity change, negative = inhibition ([6]; at 57.5 µM (top of the series)) 5.47%
active: Potency [1] 251 nM
19.8%: max response [6, 15]
10%: max response [6, 14]

COc1c2ccoc2nc2c(OC)c(OC[C@H](O)C(C)(C)O)ccc12
active: Potency [1] 10 µM and 25.1 µM
inactive: activity change, negative = inhibition [11] 1.86% [at 17.2 µM] | activity change, negative = inhibition [2] 15.7% [at 17.2 µM] | activity, negative = inhibition [3, 16] -10.7% [at 17.2 µM] | Potency [12] > 20.6 µM and > 46 µM | Potency [13] > 20.6 µM and > 46 µM | Potency [4] | Potency [5] | activity change, negative = inhibition ([6]; at 25.7 µM (top of the series)) -1.84% | Potency [8]
-8.76%: max response [6, 14]
-11%: max response [6, 15]

CCN[C@@H]1C[C@H](C)S(=O)(=O)c2sc(S(N)(=O)=O)cc21
inactive: activity change, negative = inhibition [11] -11.2% [at 17.2 µM] | Potency [1] | activity change, negative = inhibition [2] -16.8% [at 17.2 µM] | activity, negative = inhibition [3, 16] -13.1% [at 17.2 µM] | Potency [12] > 20.6 µM | Potency [13] > 20.6 µM | Potency [4] | Potency [5] | activity change, negative = inhibition ([6]; at 25.7 µM (top of the series)) -5.41% | outcome [7] | outcome [9] | activity, negative = inhibition ([10]; parasite line A) 7.35% | activity, negative = inhibition ([10]; parasite line B) 9.64% | Potency (CP238) | Potency (CP262) | Potency (CP325) | Potency (ECU) | Potency (FAB9) | Potency (HB3) | Potency (JCK)
-5.35%: max response [6, 15]
-1.77%: max response [6, 14]
